This is a sample that favours compounds with a hit; in the whole collection about 3.3% have one here.
SIRT5 block – inhibitors of human sirtuin-5 desuccinylase; Q9NXA8; Purified SirT5, succinyl-peptide AMC, trypsin-coupled fluorescence; inhibition, % at 15 µM; 1.1% of 330,000 active; AID 652115; in the data active = inhibition above about 15%
Target sequence (Q9NXA8 whole entry, looked up): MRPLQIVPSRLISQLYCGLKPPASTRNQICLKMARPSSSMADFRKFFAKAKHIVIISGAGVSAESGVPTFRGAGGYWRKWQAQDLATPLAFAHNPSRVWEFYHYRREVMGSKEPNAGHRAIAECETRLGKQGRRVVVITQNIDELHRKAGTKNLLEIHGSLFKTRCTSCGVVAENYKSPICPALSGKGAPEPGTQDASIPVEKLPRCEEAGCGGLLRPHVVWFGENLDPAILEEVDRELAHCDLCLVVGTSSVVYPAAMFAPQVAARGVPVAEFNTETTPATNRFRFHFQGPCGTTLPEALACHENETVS
FGF22 binding – FGF22 (human) thermal shift binding. Q9HCT0. recombinant FGF22 thermal shift, SYPRO orange fluorescence; percent of sucrose octasulfate shift, DMSO zero. activity (Tm shift, normalised), % at 9.99 µM. 1.5% of 340,000 active;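 active = mean Tm shift, scaled 0 neutral to 100 positive control, at about 1.3% or above, every replicate too, limit read from the data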
Target sequence (Q9HCT0 whole entry, looked up): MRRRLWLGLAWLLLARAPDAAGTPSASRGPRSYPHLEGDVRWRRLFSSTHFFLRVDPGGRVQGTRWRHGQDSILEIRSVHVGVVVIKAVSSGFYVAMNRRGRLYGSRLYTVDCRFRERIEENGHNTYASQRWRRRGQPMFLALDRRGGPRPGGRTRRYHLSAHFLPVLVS
GSIS activator – primary screen for activators of insulin secretion dependent on glucose, INS-1E cells, GLuc reporter luminescence; INS-1E GLuc reporter insulin secretion, 2-3 h; activation, % at 16.6 µM; 0.61% of 370,000 active; AID 743287;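 active = lowest replicate activation of at least 40%, so every replicate reaches that level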;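 also: 0% = median of neutral control wells and 100% = median of IBMX positive control wells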
ERAP1 HTS inh – inhibitors of human ERAP1 aminopeptidase; recombinant ERAP1, Leu-AMC fluorescence, 60 min; 0.15% of 340,000 active; inhibition, % at 10.7 µM; AID 652197;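 active = mean replicate inhibition of at least 30%, or all replicates individually reaching that 30% level; inactive = mean below 30% and not every replicate reaching it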;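 also: 0% = neutral control wells and 100% = L-leucinethiol positive control wells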
Casp6 inh – blocks human caspase-6 cleavage activity. P55212. AID 686996. inhibition, % at 12.5 µM. purified caspase-6, Z-VEID-R110 cleavage fluorescence. 0.53% of 350,000 active;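 active = mean inhibition across replicates at least about 35%, with every replicate also reaching that limit, limit read from the data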;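 also: 0% = median of neutral control wells and 100% = no fluorescence left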
An asterisk follows results filed as active; nt = no result shown.

SMILES	SIRT5 block	FGF22 binding	GSIS activator	ERAP1 HTS inh	Casp6 inh
COc1ccc(C(=O)N=C2CCC(C#N)=C3c4cc(OC)c(OC)cc4CCN23)cc1	nt	nt	109*	nt	nt
Cc1ccc(NC(=O)c2nnn(-c3cccc(C(F)(F)F)c3)c2N)cc1	-1	53*	7	3	-3
CC(=O)c1ccc(S(=O)(=O)Nc2c(C)nn(C)c2C)cc1	-2	0	31	1	43*
O=C(CCN1C(=O)/C(=C\c2ccccc2F)SC1=S)N1CCOCC1	nt	0	42*	-1	-1
CC1CN(S(=O)(=O)c2ccc(C(=O)Nc3nc(-c4cc5ccccc5o4)cs3)cc2)CC(C)O1 (configuration not stated)	-2	44*	-6	-2	-2
CNC[C@@H]1Oc2ncccc2C(=O)N(C)C[C@@H]1C	nt	nt	-6	nt	nt
O=C(c1ccccc1O)N1CCOCC1	-6	43*	-7	-6	-2
COc1ccc(C(=O)Nc2sc3c(c2C#N)CCN(C(C)=O)C3)cc1	-6	1	0	6	-4
O=C(Nc1ccc(F)cc1)N[C@@H]1CC[C@@H](CCNC(=O)c2ccccc2F)O[C@@H]1CO	-3	nt	19	-4	-1
COc1ccc2c3c([nH]c2c1)[C@H](CO)N(CC1CC1)CC31CN(S(=O)(=O)c2cccc(F)c2)C1	5	0	2	0	-1
Cc1ccc(S(=O)(=O)N(C)C[C@@H]2OCCCC[C@H](C)Oc3ccc(NS(=O)(=O)c4ccc(Cl)cc4)cc3C(=O)N([C@H](C)CO)C[C@H]2C)cc1	21*	0	1	2	2
COCCn1c(-c2ccc(OC)cc2)nc2ccccc21	nt	nt	18	nt	nt
Cc1ccc(NC(=O)CSCc2ccco2)cc1	-3	0	13	-3	4
C[C@H]1CN([C@@H](C)CO)C(=O)c2cc(C#CCN(C)C)cnc2O[C@H]1CN(C)C(=O)c1cnccn1	3	0	-4	1	0
Cc1ccccc1S(=O)(=O)N(C)C[C@H]1OCc2ccccc2-c2c(n(C)c3ccccc23)C(=O)N([C@@H](C)CO)C[C@@H]1C	22*	0	-10	-1	-2
Fc1ccc(CNC2CCN(Cc3ccccc3)CC2)cc1	21*	0	10	-3	-18
O=[N+]([O-])c1ccccc1S(=O)(=O)Nc1cccc(-c2ccc3nncn3n2)c1	-1	0	89*	-1	1
Cc1ncccc1C(=O)N1CCCC(C(=O)c2ccc3c4c(cccc24)CC3)C1 (configuration not stated)	-3	43*	-8	0	2
C[C@@H]1CN([C@@H](C)CO)C(=O)c2cc(NC(=O)c3ccccc3)ccc2O[C@@H](C)CCCCO[C@@H]1CN(C)C(=O)c1ccccc1	-1	0	-6	-2	0
COc1cccc(C2CC(c3ccc(Br)cc3)=NN2C(=O)c2ccncc2)c1OC (configuration not stated)	112*	0	-9	2	2
CCOC(=O)C1CCCN(CC(=O)Nc2cc(C)cc(C)c2)C1 (configuration not stated)	9	0	7	27	-2
OC(COc1ccc2c(c1)OCO2)CN1CCN(c2ccccc2)CC1 (configuration not stated)	-1	0	7	8	2
CCOc1ccc(-c2nnc3ccc(SCC(=O)Nc4nc5ccccc5s4)nn23)cc1	1	6.6*	-1	2	-1
C[C@H]1CN([C@@H](C)CO)S(=O)(=O)c2ccc(C#CC3CC3)cc2O[C@@H]1CN(C)C(=O)Cc1ccncc1	18*	0	21	0	-4
COc1cc(/C=C(/C(=O)O)c2ccc(-c3ccccc3)cc2)cc(OC)c1OC	2	0	10	9	25
SMILES	SIRT5 block	FGF22 binding	GSIS activator	ERAP1 HTS inh	Casp6 inh
CCCCNC(=O)C(Sc1ccccc1)c1ccccc1 (configuration not stated)	nt	0	nt	4	-1
O=C(C[C@H]1C=C[C@H](NC(=O)CC2CC2)[C@@H](CO)O1)NCc1ccc(-c2ccccc2)cc1	-2	0	0	1	4
CCC(=O)N1C[C@@H](C)[C@@H](OC)CN(C)C(=O)c2cc(NC(=O)COC)ccc2OC[C@@H]1C	nt	0	13	0	1
Cc1ccccc1NC(=O)Nc1cccs1	nt	nt	-7	nt	nt
CCN(CC)C(=O)N1CCN(S(=O)(=O)c2ccccc2)CC1	-7	43*	6	0	-2
C[n+]1cccc2c(Br)ccc([O-])c21	-1	-1	nt	3	53*
CC(C)N(C(=O)COC(=O)[C@H](C)NC(=O)c1ccco1)c1ccccc1	31*	0	0	2	-1
C[C@@H]1CN([C@H](C)CO)S(=O)(=O)c2ccc(C3=CCCCC3)cc2O[C@H]1CN(C)C(=O)Nc1ccc2c(c1)OCO2	20*	0	-9	1	0
Cc1noc(C)c1S(=O)(=O)Nc1ccc2c(c1)CC(=O)N([C@H](C)CO)C[C@H](C)[C@@H](CN(C)S(=O)(=O)c1ccc(Cl)cc1)O2	-2	0	-16	0	-1
Cc1noc(NS(=O)(=O)c2ccc(NC(=O)/C=C/c3ccc(Br)cc3)cc2)c1C	2	0	12	-1	6
COc1cc(/C=C2\SC(=S)N(C(C(=O)O)c3ccccc3)C2=O)cc(OC)c1OC (configuration not stated)	16*	0	-13	18	5
COC(=O)[C@@]1(Cc2ccccc2)[C@H]2C(=O)N(C)C(=O)[C@H]2[C@H]2CN=C(SCc3ccc(C)cc3)N21	9	nt	-19	14	0
C=CCSc1nc(=O)n2cccc(C)c2n1	-4	0	67*	-2	-5
C/C=C/C(=O)OCC(=O)Nc1ccc(OC)c(Cl)c1	nt	nt	4	nt	nt
O=C(NCc1ccco1)C(=O)c1c[nH]c2ccccc12	-1	42	6	1	0
COc1cccc(-n2nnc3c(=O)n(CC(=O)NCC4CCCO4)cnc32)c1 (configuration not stated)	16*	0	nt	4	2
COc1ccc(S(=O)(=O)N(C)C[C@@H]2Oc3cc(C#CC4CCCC4)ccc3S(=O)(=O)N([C@@H](C)CO)C[C@H]2C)cc1	16*	0	0	0	-2
COCC(C)n1c(C)cc(C(=O)COC(=O)/C=C/c2cccc(F)c2)c1C (configuration not stated)	-1	43*	-4	5	2
C[C@@H]1CCCCO[C@@H](CN(C)S(C)(=O)=O)[C@@H](C)CN([C@H](C)CO)C(=O)c2cc(NC(=O)C3CCCCC3)ccc2O1	-1	0	22	-3	-1
COc1ccc(NC(=O)Nc2ccc3c(c2)C(=O)N([C@H](C)CO)C[C@@H](C)[C@@H](CN(C)Cc2ccc(-c4ccccc4)cc2)O3)cc1	19*	-1	-5	-2	-1
O=S(=O)(c1ccc(F)cc1)N1CCCCN2[C@@H](CO)[C@@H](c3ccc(-c4ccccc4F)cc3)[C@@H]2C1	16*	0	nt	2	-2

Screens from PubChem.
